Shown is part of a subset that was picked to be rich in hits.
Shiga inhibitor = Shiga toxin inhibition. Vero cells, Shiga toxin protein synthesis inhibition reporter. inhibition, % at 38.7 µM. actives 9.2% (n = 290,000). AID 2315; in the data active = inhibition mostly above about 28%, no sharp cut-off; inactive = mostly below about 43%; note: 0% is about no effect
Cycloheximide cs = affects cycloheximide protein synthesis inhibition readout, counter-screen. max response, %. cell reporter, cycloheximide protein synthesis inhibition counterscreen. actives 12% (n = 300,000); in the data active = max response mostly above about 13%, no sharp cut-off; inactive = mostly below about 14%; note: read at 38.3 µM for the half of the compounds with a filed dose; 0% is about no effect
Vaccinia Venus = vaccinia inhibition (Venus reporter). Vaccinia virus Venus reporter expression, fluorescence. Potency, µM (top dose mostly 36.5 µM), for inactives: at the highest dose activity change, negative = inhibition, usual class: inhibitors. actives 0.46% (n = 330,000). AID 720580; calls by dose curve; tested in A549 cells; note: potency is the fitted concentration of half-maximal effect; % is set by controls: 0 for no effect and ±100 for the full control effect; nearly all actives have a fitted effect of over 30% in size
VACV mCherry inh = inhibitors of vaccinia virus infection (mCherry reporter signal); Vaccinia virus mCherry reporter infection, fluorescence; actives 0.63% (n = 310,000); Potency, µM (doses to about 36.5 µM), inactives show at the highest dose activity change, negative = inhibition, usual class: inhibitors; AID 720579; calls by dose curve; tested in A549 cells; note: potency is the fitted concentration of half-maximal effect; % is set by controls: 0 for no effect and ±100 for the full control effect; nearly all actives have a fitted effect of over 35% in size
Marburg entry inh = inhibitors of Marburg virus binding or cell entry | Potency, µM (titrated, usually from 37.8 µM), for inactives: at the highest dose activity change, negative = inhibition, hits mostly inhibitors | Marburg virus pseudotyped entry inhibition, cell reporter | actives 1.8% (n = 300,000) | AID 540276; calls by dose curve; tested in HEK293 cells; note: potency is the fitted concentration of half-maximal effect; % is set by controls: 0 for no effect and ±100 for the full control effect
LASV entry inh = blocks Lassa virus binding to or entry into cells; AID 540256; actives 1.2% (n = 300,000); Lassa virus pseudotype entry inhibition, cell reporter; Potency, µM (series often up to 37.9 µM), for inactives: at the top dose activity change, negative = inhibition, most hits filed as inhibitors; calls by dose curve; tested in HEK293 cells; note: potency is the fitted concentration of half-maximal effect; % is set by controls: 0 for no effect and ±100 for the full control effect; nearly all actives have a fitted effect of over 50% in size
* = called active by the depositor; i = inactive; ? = inconclusive; . = not tested or not shown; ! = not confirmed by another sample; [ ] = remark or other dose.

SMILES	Shiga inhibitor	Cycloheximide cs	Vaccinia Venus	VACV mCherry inh	Marburg entry inh	LASV entry inh
NCCCn1c(C(=O)c2ccc(Cl)cc2)c2ccc([N+](=O)[O-])cc2[n+]1[O-]	.	.	?	7.1µM*	.	.
CC(=O)Nc1nc2c(C)cc(NC(=O)C3CCCCC3)cc2s1	74*	32*	-7%	-10%	8%[46.1 µM]	?
CCCOc1ccc(-c2nc(N3CCN(CC)CC3)c3ccccc3n2)cc1	10	14	.	.	.	.
COc1ccccc1C(=O)NC(=S)Nc1ccc(Cc2ccncc2)cc1	42*	20*	.	.	.	.
CCc1[nH]nc(C(=O)N2CCCC(C(=O)c3cccc(OC(C)C)c3)C2)c1C (stereo not given)	51*	24*	-19%	-9%	-10%[46.1 µM]	?
C=C(C)[C@@H]1CC=C(CN2CCN(Cc3ccccc3)CC2)CC1	-8	-5	0%	?	10µM*	?
Cc1ccc(CSc2nnc(SCC(=O)N/N=C/C=C/c3ccco3)s2)cc1	3	16	-14%	i	?	?
S=C(NCC1CCCO1)Nc1ccc(Cl)cc1 (stereo not given)	56	16*	-2%	-10%	?	16%
Cc1ccc(OC(=O)c2cc(-c3ccc4c(c3)OCCO4)on2)c(C)c1	.	.	-5%	-3%	15%[46.1 µM]	7%[46.1 µM]
C/C(=N\NC(=O)c1ccccc1)c1ccccc1Br	67*	58*	-19%	-30%	?	-11%
N#Cc1nc(COc2ccccc2Cl)oc1N1CCCCCC1	-2	-3	-16%	?	.	.
Cc1cc(C)nc(N/N=C/C=C/c2ccccc2)n1	57*	29*	-2%	-8%	17%	10%
COc1ccc(OC)c(CCNc2nccn(-c3ccc(C)c(C)c3)c2=O)c1	.	.	-8%	-17%	.	-5%[46.1 µM]
COC(=O)C1(C(=O)OC)CC(CO)C(=O)[C@@H]1c1ccccc1 (stereo not given in full)	.	.	.	.	-8%[14.2 µM]	.
COc1ccc(NC(=O)CSc2nc(N)c3cc4c(nc3n2)CC(C)(C)OC4)cc1	1	-2	-8%	-6%	?	?
CCSc1nnc(NC(=O)c2cc(=O)c3cc(C)ccc3o2)s1	.	.	8%	-12%	5%[46.1 µM]	10%[46.1 µM]
COc1ccccc1C1=NC(c2ccc(F)cc2)N=C1C (stereo not given)	88*	28*	-24%	i	?	?
CCSc1nc2c([nH]c3ccccc32)c(=O)n1C	10	-5	-8%	-30%	.	.
C/C=C1\COC(C(=O)NC)(C(F)(F)F)C=C1C=C1CCCCC1 (stereo not given)	15	19	.	.	.	.
COc1ccc(N2CCN(C(c3cc(OC)ccc3OC)c3nnnn3Cc3ccco3)CC2)cc1 (stereo not given)	-3	-2	-7%	-16%	10µM*!	?
CC(C)c1ccc(C(=O)N2CCCN(C(=O)c3ccc(C(C)C)cc3)CC2)cc1	-3	-3	-7%	-15%	?	?
CC(C)c1ccc(NC(=O)C2(C)Cc3c(-c4ccc(C(N)=O)cc4)ccnc3O2)cc1 (stereo not given)	.	.	?	-17%	.	.
CNc1cccc(-c2ccc(C(C)=O)s2)n1	.	.	-8%	23%	.	.
Cc1ccc2cc(NC(=O)c3ccc(C(C)(C)C)cc3)ccc2n1	25	-3	-28%	-4%	?	4%[46.1 µM]
O=C(O)c1ccc(N/N=C/c2c[nH]c3ccccc23)cc1	2	9	.	.	.	.
SMILES	Shiga inhibitor	Cycloheximide cs	Vaccinia Venus	VACV mCherry inh	Marburg entry inh	LASV entry inh
O=C(CSc1ccccc1)N/N=C/c1ccccc1O	46	25*	-14%	?	?	?
COC(=O)C1CCN(C(=O)COC(=O)[C@@H]2CC(O)CN2S(=O)(=O)c2ccc3c(c2)OCCO3)CC1 (stereo not given in full)	16	-3	-13%	-9%	-10%	0%
Cc1ccccc1OCC1Cc2c(nc(N)c(C#N)c2N)O1 (stereo not given)	58*	29*	-24%	.	17%	13%
CN(C(=O)c1cccc(NC(=O)Cc2ccc(NC(=O)C3CCCN(C(=O)CCc4ccccc4)C3)cc2)c1)C1CC1 (stereo not given)	.	.	-7%	?	.	.
Cc1ccccc1-c1ccc(C(=O)Nc2cccc(F)c2)o1	50*	47*	-13%	i	22%	1%
CSc1nc(N)nc(SCC(=O)c2ccccc2)c1C#N	58	19*	-30%	.	24%	-21%
Nc1ccc(C#Cc2ccc3c(=O)c4ccccc4oc3c2)cc1	28*	37*	?	?	.	.
Cc1cccc(CCN2C(Nc3ccccc3)=NC[C@@H]2C)c1	.	.	-14%	-10%	.	.
COc1ccc(-c2cc(COc3ccccc3)on2)cc1	67*	49*	-3%	i	?	?
COc1ccc(CNCCCSc2nnnn2-c2ccccc2)cc1	.	.	-16%	-18%	-3%[46.1 µM]	3%[46.1 µM]
Cc1ccccc1CCN(C(=O)CN1C(=O)c2ccccc2S1(=O)=O)C(C(=O)NCC1CCCO1)c1ccncc1 (stereo not given)	-9	-2	-9%	i	23%	1%
COC(=O)C1=C(C(=O)OC)[C@@H]2N(C)c3ccccc3[C@@]23C[C@@H](CO)N(C(=O)NC2CCCCC2)C3=N1	.	.	.	.	-2%[14.2 µM]	.
CCOc1ccc(-c2nnn(CC(=O)NCc3ccco3)n2)cc1	28	26*	.	.	?	-13%
CCCCOC(=O)c1ccc(NC(=O)c2cc(Cl)c(Cl)cc2C(=O)O)cc1	66*	32*	-9%	-20%	-25%[46.1 µM]	.
O=C(/C=C/c1ccccc1)OCc1cncs1	88*	33*	-7%	-1%	16%[46.1 µM]	-7%[46.1 µM]
Cc1ccc(NC(=O)Cn2nnc(C(=O)Nc3ccc(C)c(C)c3)c2N)cc1	4	15*	.	.	19%	?
CCN(CC)c1ccc(NC(=O)CSc2nnc(C)c(=O)[nH]2)cc1	.	.	2%	-4%	?	-19%[46.1 µM]
O=C(NCC(=O)N1CCN(Cc2ccccc2)CC1)c1ccc(Cl)cc1	9	18*	.	.	.	.
CCCNC(=O)C1CC(=O)N(c2ccc(OCc3ccc(F)cc3)cc2)C1 (stereo not given)	112*	33*	.	.	.	.
COc1ccc2nc(NC(=O)Nc3cccc4ccccc34)sc2c1	56	23	.	.	-10%	-13%
